HTR5A inv ag = HTR5A inverse agonists in luminescence cell assay, primary screen, counter-screen for OPRM1-OPRD1 heterodimer inverse agonist project, full-deck HTS. 5-hydroxytryptamine receptor 5A (Homo sapiens), P47898. HTR5A cell line, inverse agonism. inhibition, % at 9.3 µM. actives 0.083% (n = 340,000). AID 504634, 2011; in the data active = inhibition mostly above about 23%, no sharp cut-off; inactive = mostly below about 18%;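 also: 0% = cells with DMSO and 100% = no-cell wells with DMSO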
Target sequence (P47898 whole entry, looked up): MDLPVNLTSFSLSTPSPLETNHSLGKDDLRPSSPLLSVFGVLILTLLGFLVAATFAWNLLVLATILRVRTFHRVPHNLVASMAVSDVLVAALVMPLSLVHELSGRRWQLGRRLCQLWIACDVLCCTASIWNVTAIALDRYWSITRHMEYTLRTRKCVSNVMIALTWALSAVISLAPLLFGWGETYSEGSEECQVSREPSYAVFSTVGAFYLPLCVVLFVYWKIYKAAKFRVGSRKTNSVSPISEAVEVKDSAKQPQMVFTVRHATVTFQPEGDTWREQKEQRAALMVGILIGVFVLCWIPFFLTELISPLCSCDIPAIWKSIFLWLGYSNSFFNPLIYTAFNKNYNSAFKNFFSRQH
m5-HT2A agonist = mouse Htr2a agonists via beta-arrestin recruitment, primary screen, cell-based, luminescence; actives 0.66% (n = 360,000); 5-hydroxytryptamine receptor 2A (Mus musculus), P35363; CHO-K1 mHTR2A beta-arrestin complementation; percent of 30 µM serotonin response; activation, % at 7.6 µM; AID 624169, 2012;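 active = activation above a run cutoff, the mean activation of all tested compounds plus 3 SD, cut at about 14% in these data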;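 also: 0% = plate median of compound wells and 100% = 30 µM serotonin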
MOR-DOR inv ag-1 = inverse agonists of MOR-DOR heterodimerization, primary screen, cell-based, luminescence; Mu-type opioid receptor (Homo sapiens) + Delta-type opioid receptor (Homo sapiens), …; cell-based MOR-DOR heterodimer luminescence, inverse agonism; inhibition, % at 9.3 µM; actives 0.21% (n = 340,000); AID 504357, 2011; in the data active = inhibition above about 22%, passing the limit was not always enough;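 also: 0% = cells with DMSO and 100% = wells without cells with DMSO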
MOR-DOR ag-1 = agonists of OPRM1-OPRD1 heterodimerization, primary screen, cell-based, luminescence; cells; AID 504326, 2011; Mu-type opioid receptor (Homo sapiens) + Delta-type opioid receptor (Homo sapiens), …; activation, % at 9.3 µM; actives 0.3% (n = 340,000);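 also: 0% = vehicle-treated cells and 100% = reference agonist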
HTR5A ag = HTR5A agonists in luminescence cell assay, primary screen, counter-screen for OPRM1-OPRD1 heterodimer agonist project, full-deck HTS. actives 0.61% (n = 340,000). activation, % at 9.3 µM. 5-hydroxytryptamine receptor 5A (Homo sapiens), P47898. cell-based. AID 504692, 2011; in the data active = activation mostly above about 9.5%, no sharp cut-off; inactive = mostly below about 7.6%;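 also: 0% = cells with vehicle only and 100% = reference agonist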
MOR-DOR inv ag-2 = inverse agonists of MOR-DOR heterodimerization, counter-screen for HTR5A inverse agonist project, cell-based, luminescence | shares compounds with HTR5A inv ag | U2OS counter-screen cells, complementation luminescence | inhibition, % at 9.3 µM | 190 tested, under 10 active | AID 504912, 2011; call rule not given here;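 also: 0% = cells with DMSO and 100% = wells without cells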
HTR5A inv conf = HTR5A inverse agonists, retest of hits, confirmation, cell-based, luminescence. shares compounds with HTR5A inv ag. HTR5A-expressing cells, inverse agonism. inhibition, % at 9.3 µM. 190 tested, under 10 active; call rule not given here;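 also: 0% = cells with DMSO and 100% = no cells with DMSO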
MOR-DOR ag-2 = OPRM1-OPRD1 heterodimerization promoters, counter-screen for HTR5A agonist project, cell-based, luminescence; U2OS counter-screen cells, complementation luminescence, 3 h; actives 13% (n = 800); AID 504913, 2011; shares compounds with HTR5A ag; activation, % at 9.3 µM
HTR5A ag confirm = HTR5A agonists, retest of hits, confirmation, cell-based, luminescence. activation, % at 9.3 µM. shares compounds with HTR5A ag. HTR5A agonist cell assay. actives 17% (n = 800); in the data active = activation above about 17%;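 also: 0% = cells with vehicle only and 100% = full reference agonist response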
* = called active by the depositor; i = inactive; . = no result given. In the library only some 1.6% were active in any assay of this set; here they are far more common. Rule as the data show it, unless noted: active = activation above about 18%; inactive = the rest.

SMILES	HTR5A inv ag	m5-HT2A agonist	MOR-DOR inv ag-1	MOR-DOR ag-1	HTR5A ag	MOR-DOR inv ag-2	HTR5A inv conf	others
CC(=O)NC(C)(c1ccccc1)c1nc(-c2cccc(F)c2)cs1 (stereo not drawn)	.	-1	.	.	.	.	.
CN1CCN(c2ncnc3c2c(-c2ccccc2)cn3-c2ccc(F)cc2)CC1	39*	-16	27	-6	-16	i	-36
CC1(C(=O)NCc2ccccc2)CN(S(C)(=O)=O)CC(=O)N1CCCN1CCOCC1 (stereo not drawn)	.	0	.	.	.	.	.
O=C1CC(=Nc2ccc([N+](=O)[O-])cc2)NN1c1c(Cl)cc(Cl)cc1Cl	.	-6	.	.	.	.	.
CCSc1nc(C)cc(Oc2ccc(=O)n(C)n2)n1	89*	-1	3	-1	-2	-192	-13
COC(=O)C1=CN(c2ccc(Oc3ccccc3)cc2)C(N)=C(C#N)C1c1ccc(-c2ccccc2)cc1 (stereo not drawn)	.	-3	.	.	.	.	.
CC(C)C[C@@H](CO)N1CCN(Cc2cccnc2)CCC1=O	28*	10	9	-2	-10	-8	-5
OC[C@@H]1CN(Cc2ccccc2)C[C@H](n2cnc3c(Nc4ccccc4)ncnc32)O1	.	-1	.	.	.	.	.
Cc1nc2cc(NC(=O)Nc3ccc(N4CCOCC4)cc3)ccc2n1C	42*	0	10	-2	-2	-60	-7
CCN1CCN(C(=O)c2ccc3c(c2)N(Cc2ccccc2)C(=O)c2ccccc2S3=O)CC1 (stereo not drawn)	-2	-4	0	0	1	.	.
Cc1ccc(C2(CCNCc3ccc(N(C)C)cc3)CCOC(C(C)C)C2)cc1 (stereo not drawn)	-6	-2	-84	16	2	.	.
O=C(NCc1nnc(SCC(=O)N2CCCC2)o1)c1ccccc1	45*	7	12	-3	-18	i	-99
COc1cc2c(-c3cc(F)cc(F)c3)c(-c3ccsc3)oc(=O)c2cc1OC	14	4	11	-2	-4	.	.
COCCN(Cc1ccccc1)C(=O)c1cccc(S(=O)(=O)N2CCN(c3ccccc3)CC2)c1	11	6	11	-2	-4	.	.
Cc1cc(C)cc(C(O)c2ncc(-c3cccc(C(F)(F)F)c3)[nH]2)c1 (stereo not drawn)	.	3	.	.	.	.	.
Cc1noc(C)c1S(=O)(=O)NC(=O)C1(C)CCN1C(=O)c1ccc(C2CCCCC2)cc1 (stereo not drawn)	.	3	.	.	.	.	.
c1ccc(CCCN2CCN(c3ccccn3)CC2)cc1	12	-1	-3	1	-1	.	.
CC(=O)c1ccc(OCc2ccccc2)c(C)c1O	28*	-7	-41	7	-10	-47	-1
O=C(NCCc1ccc(Cl)cc1)c1cccc(S(=O)(=O)N2CCCC2)c1	.	-4	.	.	.	.	.
Cc1ccc(S(=O)(=O)Nc2cccnc2)cc1C	-24	-4	9	-2	7	.	.
CC1=C2C3OC(=O)C(C)C3CCC2(C)C=C(Cl)C1=O (stereo not drawn)	.	2	.	.	.	.	.
CC(C)NC(=O)c1cnc(N2CCN(c3ccccn3)CC2)c2ccccc12	44*	-4	0	0	4	-18	5
CC(C)C(=O)NCCc1nc(-c2ccccc2Cl)no1	38*	-1	3	0	2	-19	0
Cc1cc(C)n2nc(C(=O)OCC(=O)Nc3ccc(C)c(S(=O)(=O)N4CCOCC4)c3)nc2n1	28*	0	3	-1	-7	-6	-19
CC1(C(=O)NS(=O)(=O)c2ccccc2Cl)CCN1C(=O)c1ccco1 (stereo not drawn)	.	-3	.	.	.	.	.
SMILES	HTR5A inv ag	m5-HT2A agonist	MOR-DOR inv ag-1	MOR-DOR ag-1	HTR5A ag	MOR-DOR inv ag-2	HTR5A inv conf	others
C=CCSc1nnc(CC(OC)OC)n1-c1ccccc1	39*	-4	-9	1	3	-11	-8
O=C1C=CC(=C(c2ccc(O)cc2)c2ccc(O)cc2)C=C1	42*	-8	19	-5	-15	i	-10
Cc1nc(N2CCN(c3ccccc3F)CC2)[nH]c(=O)c1C	9	-6	5	-1	-2	.	.
CC1(C(=O)NS(=O)(=O)c2ccc(Br)cc2)CCN1C(=O)Cc1cccs1 (stereo not drawn)	.	2	.	.	.	.	.
O=C(CCCCCN1C(=O)c2cccc3cccc(c23)C1=O)NCCCO	32*	0	12	-2	-9	-22	-10
CC(C)(C)C(=O)NC(=S)NNC(=O)C(c1ccccc1)c1ccccc1	45*	-34	22	-4	-15	2	23
COc1ccc(OC)c(S(=O)(=O)Nc2ccccc2C(=O)N2CCCCC2)c1	45*	2	0	0	-1	-4	-5
COc1ccc(C(=O)NC2CCCCCC2)cc1S(=O)(=O)Nc1ccc(Br)cc1	-39	4	-4	1	15*	.	.	MOR-DOR ag-2=1;HTR5A ag confirm=5
Cc1csc2nc(CNS(=O)(=O)c3ccc4c(c3)OCCO4)cn12	-10	-5	5	-1	-2	.	.
O=C(O)CCC(=O)N1CCN(c2cccc(Cl)c2)CC1	-6	14	17	-3	2	.	.
Cc1onc(-c2ccccc2)c1C(=O)N1CCC(C)(C(=O)O)C1 (stereo not drawn)	.	2	.	.	.	.	.
FC(F)Oc1ccccc1NC(=S)NCCc1ccccc1	45*	0	-9	2	-17	i	-31
N#CCCN(/N=C/c1cccnc1)C1=NS(=O)(=O)c2ccccc21	34*	-2	11	-2	0	-302	5
COc1ccc(OCC(=O)NNC(=O)c2cc3ccccc3o2)cc1	39*	3	9	-2	2	-24	7
Cc1ccc(NC(=O)C2CCC(=O)N2C(=O)OCc2ccccc2)cc1 (stereo not drawn)	8	-6	9	-1	-3	.	.
Cc1cn([C@H]2C[C@H](O)[C@@H](/C=C/C(=O)NCCN3CCOCC3)O2)c(=O)[nH]c1=O	.	3	.	.	.	.	.
COc1cccc(C2CC(=O)Nc3cc4c(cc32)CCC4)c1 (stereo not drawn)	-42	6	1	0	15*	.	.	MOR-DOR ag-2=54*;HTR5A ag confirm=-1
CCN(CC)c1ccc(/C=N/Nc2ccccc2)c(O)c1	45*	2	-1	0	0	-108	-21

Bioassay records (PubChem BioAssay)
